Results published in the supplement of paper PMC3334620.
In all, about 33,000 sequences were measured (“E-score (-0.5 to 0.5)”: median about -0.036, highest 2% from about 0.37 on). The sample holds the highest values, similar sequences and a random draw of the others, so the mix is not that of the screen.

Target: T1, Yer064c (UniProt P40041)
T1 sequence: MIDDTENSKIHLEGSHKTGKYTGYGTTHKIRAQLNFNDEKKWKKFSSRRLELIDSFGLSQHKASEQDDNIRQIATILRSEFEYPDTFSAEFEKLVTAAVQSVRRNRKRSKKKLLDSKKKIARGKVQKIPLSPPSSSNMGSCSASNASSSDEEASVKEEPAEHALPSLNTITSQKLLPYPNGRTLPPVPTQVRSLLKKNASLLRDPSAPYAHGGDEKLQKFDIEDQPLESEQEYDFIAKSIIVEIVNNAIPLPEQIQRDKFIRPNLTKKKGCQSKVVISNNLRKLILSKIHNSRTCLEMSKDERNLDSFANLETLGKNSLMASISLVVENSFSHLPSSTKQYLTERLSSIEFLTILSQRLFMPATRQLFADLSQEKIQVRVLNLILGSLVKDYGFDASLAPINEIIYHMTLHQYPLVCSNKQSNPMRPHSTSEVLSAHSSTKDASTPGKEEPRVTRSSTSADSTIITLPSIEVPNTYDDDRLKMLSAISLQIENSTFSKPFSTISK
Test: PBM E-score (8-mer binding enrichment) (E-score (-0.5 to 0.5)); higher = stronger / more preferred TF binding
Details: protein concentration: 200 nM; construct: GST-full length
Outline: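 PURExpress in vitro transcription/translation supplied GST-tagged yeast transcription factors, either full-length or DNA-binding domain. Applied at about 100-200 nM to universal all-10-mer Agilent arrays double-stranded by primer extension, the bound protein was detected with fluorescent anti-GST. E-scores, modified Wilcoxon-Mann-Whitney statistics, were given by the Universal PBM Analysis Suite to ungapped eight-base words pooled with their reverse complements after masliner normalisation.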

Sequence | PBM E-score
AGGTCGTA | 0.0488
CTTGACGC | -0.268
AATCACTC | 0.385
GACTATAC | 0.413
GGTCACAA | 0.0763
GGACTCCC | 0.214
CGTCGCAG | -0.031
ATCAGGGG | -0.00776
AGTCAGTC | 0.442
GGACTCCA | 0.176
CGTCACTC | -0.0803
CCTCATAG | -0.00122
AGTCTTAT | 0.383
AGCAGGTA | -0.131
CTACAGAC | -0.184
CTGATTTC | 0.222
GATTAACA | 0.367
CATTACCC | 0.0868
ATGAATCG | 0.355
CGCGTAAC | -0.139
AGTCAGAG | 0.428
CACTTTGA | 0.184
GGGAGACC | -0.259
CGGATTAC | 0.0966
GTAGTCCA | 0.262

Sequence | PBM E-score
CGCTGCTC | -0.243
CGAGTCCA | 0.0419
AGAAGACG | -0.0622
AAAGTCCT | 0.0605
ATGATTTC | 0.403
GGTCATAA | 0.081
CTTGCCGC | -0.264
AGGATGTC | 0.00214
CAAAAGCC | -0.227
AAGCAGCA | -0.264
AGATGGTC | -0.295
CCACAAAG | -0.0168
CGATTCCA | -0.102
CGAGAGAC | 0.0137
GATCATAC | -0.0115
ACTCTCAA | 0.257
AGAAGTCG | 0.207
GAGTCAGC | 0.48
CTTAATCA | 0.45
ACAGGGCA | -0.128
AAAATAAC | 0.0567
AATCTTCG | 0.25
AGTAATCC | 0.0831
GCCCCCAC | -0.265
GAGAGGAA | -0.0878

Sequence | PBM E-score
AGTATGGC | 0.0363
CACCAACC | -0.0246
GACTACAA | 0.402
TACCTGGA | 0.0309
ACTCAACT | 0.337
ACCATACA | -0.0449
CCTCATAC | -0.153
AGACTCAC | 0.457
GTAGTCAC | 0.479
CCACTCTA | 0.0684
CGTCATGA | 0.253
CCCGGCGG | -0.182
ATTGAATC | 0.375
AGGGAGTA | 0.0389
GATCATTA | 0.128
ATAGTTGC | 0.0257
GTGATTTA | 0.35
TGTCCAAA | -0.0925
CGTGAGCC | 0.0694
AATCATTA | 0.397
AAAAGTCA | 0.374
GACTCTGA | 0.392
AGAGTCAT | 0.492
ATGAGTAA | 0.386
CCCACGTC | -0.157

Sequence | PBM E-score
CTCGATGC | -0.0842
ATAAGTCG | 0.223
AACTCCCC | 0.0421
GGCACGGA | -0.127
AGTCAGCC | 0.458
CTTCAGGA | 0.00919
GGGAGCTA | -0.13
AGGAGTCA | 0.486
AAGGATCC | -0.15
GATTCATA | 0.381
ACGGAGTC | 0.431
CAGTCCTA | 0.183
ACTTTACT | 0.159
AAGGTACG | -0.094
ATAATCAC | 0.385
TAAGACTA | 0.423
CATGAGTA | 0.341
TGTATCAA | 0.187
ATGACGTA | 0.0562
AGCAGAAA | -0.0226
ATAGTCAG | 0.454
AGGGCTGC | -0.346
AGAGTCTG | 0.147
CGGAATTA | -0.0336
TACAGTCA | 0.418

Sequence | PBM E-score
CAAGAGTA | 0.106
TACTATGA | 0.318
CCAACAAA | -0.069
CATCATGC | 0.0857
GCGTGAAA | -0.106
CTCGTAAC | 0.0792
AGTGAAAT | 0.143
ATTGGGAC | 0.0416
GCTTTCAA | 0.0808
AAGTTCTG | 0.0281
AAGATTTC | 0.0103
CAGTCCCC | -0.225
AGATTCCA | 0.0276
GAAGCCTA | -0.143
AGAGTCCT | 0.298
AACGTGGC | -0.0783
CTGGAGTA | 0.0648
CTTAGTTA | 0.221
CCTCATCG | -0.207
AACTGTTA | 0.0274
AAGCTTGG | -0.0782
ATAGGACG | -0.178
GGGAATGA | 0.0959
ATGTAGTG | 0.0118
AGTCAAAT | 0.412

Sequence | PBM E-score
AGGGAGTG | -0.175
CCATTACG | -0.038
GCGTCAGA | -0.116
ATGTAAGC | -0.0792
CATCAGGA | -0.0161
GAGACTTA | 0.24
CGATCACC | -0.0685
ACTCTCAT | 0.112
CATCACAC | 0.0825
AGGAATCA | 0.429
CGTACGTC | -0.241
CATTAGTA | 0.257
AATCATCT | 0.453
ATATCGGC | -0.169
TAACTCAA | 0.263
GAAACTAC | 0.00139
CCTCACGA | -0.0431
ATTTAGTG | 0.127
AATCACAA | 0.362
AGACTACA | 0.344
GCGACCCC | -0.237
CTCTAGGA | 0.0144
ACTCAGCT | 0.216
ACCGATCT | -0.255
GTTACTAA | 0.184

Sequence | PBM E-score
GAAGAGCC | -0.222
CTTCTGTA | -0.0492
AAAGTCAA | 0.319
CTGGCTAA | 0.23
TGGCGCAA | -0.15
TCCAACCA | -0.132
CCCGAGTC | 0.329
ACGGCCGC | -0.0196
CGTGGACA | -0.323
GATTCAAC | 0.385
TGATTAAA | 0.418
AAGTCTCA | 0.239
AGTCATGG | 0.479
CGTCATTC | -0.0565
CCCCGTAA | -0.0314
CCATATGA | 0.0961
CACTATGC | 0.0417
AGACTAGC | 0.251
AACTCTTA | 0.0866
ATTGGACA | -0.0986
GACTCAGC | 0.457
CGAGTCAG | 0.46
AACCAACC | -0.128
